Assay outcomes (PubChem BioAssay)
Most compounds without a hit are left out; they make up all but 2.3% or so of the library.
GLP-1R inv ag = qHTS of GLP-1 Receptor Inverse Agonists (Inhibition Mode) | Potency, µM (top dose mostly 38.3 µM), hits mostly inhibitors | Glucagon-like peptide 1 receptor (Homo sapiens), P43220 | HEK293 GLP-1R CRE-luciferase, luminescence, 24 h; GLP-1R form is constitutively active | 410,000 compounds, 1.6% hits; further: nearly all actives have a fitted effect of over 55% in size
Target sequence (P43220 whole entry, looked up): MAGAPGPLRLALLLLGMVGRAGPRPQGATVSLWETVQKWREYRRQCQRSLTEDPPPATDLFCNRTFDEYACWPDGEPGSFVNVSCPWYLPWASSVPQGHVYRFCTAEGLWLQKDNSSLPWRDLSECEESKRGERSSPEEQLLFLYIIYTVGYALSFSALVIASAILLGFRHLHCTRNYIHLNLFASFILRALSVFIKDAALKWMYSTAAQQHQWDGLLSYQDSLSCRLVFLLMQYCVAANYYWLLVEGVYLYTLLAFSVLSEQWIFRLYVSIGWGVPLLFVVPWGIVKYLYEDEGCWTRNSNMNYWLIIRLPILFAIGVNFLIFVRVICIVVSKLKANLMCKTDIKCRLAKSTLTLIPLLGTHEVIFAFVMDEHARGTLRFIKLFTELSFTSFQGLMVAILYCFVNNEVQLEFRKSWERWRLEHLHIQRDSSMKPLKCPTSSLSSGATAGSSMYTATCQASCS
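Using stably transfected HEK293 (constitutively active GLP-1R, cAMP-luciferase reporter), compounds were incubated 24 hr and luciferase measured by luminescence.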
PTHR1 ag = qHTS for PTHR1 Agonists: Primary Screen. Parathyroid hormone/parathyroid hormone-related peptide receptor (Homo sapiens), Q03431. HEK293 GP2 PTHR1 cells, GloSensor cAMP luminescence, 1 h. Potency, µM (titrated, usually from 115 µM), hits mostly activators. 410,000 compounds, 0.075% hits; further: nearly all actives have a fitted effect of over 55% in size
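HEK-293-derived GP2 cells expressing PTHR1 and a GloSensor cAMP reporter, 3,000/well, plated overnight, given luciferin plus IBMX (each 0.5 mM as added) for 1 h at 37 °C, then compound for 1 h at 37 °C. Luminescence was read after 15 min at room temperature.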
GLP1R ag = qHTS of GLP-1 Receptor Agonists; Glucagon-like peptide 1 receptor (Homo sapiens), P43220; HEK293 GLP-1R CRE-luciferase, luminescence, 4-6 h; cells express a hypersensitive GLP-1R form; Potency, µM (titrated, usually from 45.6 µM), hits mostly activators; 380,000 compounds, 0.007% hits; AID 624172, 2012
ALOX12 inh = Primary qHTS assay for inhibitors of human arachidonate 12S-lipoxygenase (ALOX12): Round 2 | Polyunsaturated fatty acid lipoxygenase ALOX12 (Homo sapiens), P18054 | purified 12hLO, xylenol orange hydroperoxide absorbance | Potency, µM (titrated, usually from 108 µM), most hits filed as inhibitors | 580,000 compounds, 1.1% hits
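Purified human 12hLO (150 nM final) in 25 mM Hepes, 0.01% Triton X-100, pH 7.0 was preincubated 15 min at room temperature with compound. Then 40 uM arachidonic acid was added, 30 min. Hydroperoxide was read by Fe-XO absorbance ratio 573/405 nm.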
GLS inh = qHTS for Inhibitors of Glutaminase (GLS); Glutaminase kidney isoform, mitochondrial (Homo sapiens), O94925; GLS enzymatic activity, qHTS titration; Potency, µM (top dose mostly 45.5 µM), actives largely listed as inhibitors; 410,000 compounds, 0.21% hits
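Assay buffer: 45 mM KH2PO4 pH 8.2, 0.02% Tween-20. hKGA acts on L-glutamine (1 mM solution added); product glutamate is reported by an oxidase/peroxidase Amplex Red coupling, with fluorescence taken at baseline and 30 min.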
Glioma ERSR ind = qHTS for Inducers of the Endoplasmic Reticulum Stress Response (ERSR) in Human Glioma: qHTS | U87-MG GRP78 promoter luciferase reporter, 16 h | 420,000 compounds, 0.02% hits | Potency, µM, actives largely listed as activators; further: series mostly up to about 76 µM; nearly all actives have a fitted effect of over 35% in size
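ERSR induction read as luciferase luminescence (Bright-Glo, 10 min at room temperature) in stably transfected human U87-MG glioma cells exposed to compounds for 16 h, using GRP78 as sensor.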
Numbers stand for hits; . = inactive; ? = inconclusive; / = no result shown; ! = not active in a repeat. The call rests on the fitted dose curve; in most records, active means well fitted curve in the direction sought with a large enough effect; inconclusive means small, poorly fitted or top-dose-only effect, or another doubt; inactive means no such curve, though single readings can be large; an effect the other way counts as inactive or inconclusive.

SMILES	GLP-1R inv ag	PTHR1 ag	GLP1R ag	ALOX12 inh	GLS inh	Glioma ERSR ind
COc1cccc(NC(=O)CN(C)C(=O)C23CC4CC(CC(Cl)(C4)C2)C3)c1	7.9µM	.	.	.	.	.
COc1ccc(S(=O)(=O)Oc2ccc3oc(=O)cc(-c4cc5cccc(OC)c5o4)c3c2)cc1	/	/	/	.	/	/
O=C(c1cc2cc(F)ccc2[nH]1)N1CCN(c2cccc(Cl)c2)CC1	.	.	.	.	.	.
CCOC(=O)c1[nH]c2ccc(C)cc2c1NC(=O)CC	/	/	/	.	/	/
COc1cccc(Nc2nc(-c3sc(C)nc3C)cs2)c1	?	.	.	.	.	.
N#Cc1cccc(NC(=O)N[C@H]2[C@H](O)[C@@H](N3CCC(Cc4ccccc4)CC3)[C@@H]3OC[C@H]2O3)c1	/	/	/	44.7µM	/	/
CCCc1ccc(C(=O)NNc2ccc(F)cc2)cc1	?	.	.	17.8µM	.	.
O=C(Nc1nnc(-c2ccc(Cl)cc2)o1)C1CCCCC1	.	.	.	.	.	.
CCCCCCN1C[C@@H](n2cc(-c3ccc(F)cc3)nn2)[C@H](O)C[C@@H]1c1ccc(OC)cc1	3.2µM	.	.	?	.	.
COC(=O)c1[nH]c2ccc(C)cc2c1NC(=O)CN1CCN(c2ccc(F)cc2)CC1	4µM	.	.	.	.	.
c1csc(CNc2ccnc(-c3ccoc3)n2)c1	/	/	/	12.6µM	/	.
CCn1c(SCC(=O)N2c3ccccc3Sc3ccccc32)nc2c1c(=O)n(C)c(=O)n2C	.	.	.	.	.	.
CC(=O)C1=C(O)C(=O)N(c2ccc(Br)cc2)C1c1ccc(Br)cc1 (configuration not stated)	?	.	.	7.9µM	.	.
CCCC1=NN(C(=O)C(=O)Nc2ccc(Br)cc2)C(O)(C(F)(F)F)C1 (configuration not stated)	7.1µM	.	.	?	.	.
CC(C)N(CCC(=O)c1ccc2ccccc2c1)Cc1ccccc1	.	.	.	35.5µM!	.	.
CC1(C)Cc2c(c(=S)nc(-c3ccccc3)n2CCOCCO)CO1	.	.	.	.	.	.
CCN(CC)S(=O)(=O)c1cc([N+](=O)[O-])ccc1N/N=C/c1cccs1	/	/	/	.	/	/
CCN(CC)S(=O)(=O)NC1CCN(c2ncccn2)CC1	/	/	/	.	/	/
OC(COc1ccc(Cl)cc1)CN1CCN(c2ccccn2)CC1 (configuration not stated)	?	.	.	.	.	.
Cc1cc(C)c(S(=O)(=O)NCC(c2cccnc2)S(=O)(=O)c2ccccc2)c(C)c1 (configuration not stated)	/	/	/	.	/	/
N/C(=N\S(=O)(=O)c1cc(C(F)(F)F)cc(C(F)(F)F)c1)c1ccc(Cl)cc1	2.5µM	.	.	.	.	.
COc1ccc(CNc2cccc(C(=O)O)c2C)c(OC)c1	/	/	/	.	/	/
CCN(CC(=O)Nc1ccc(NC(C)=O)cc1)C(=O)c1cc2ccccc2oc1=O	.	.	.	.	.	.
Cc1ccc(NC(=O)CC2SC(=O)N(c3ccccc3)C2=O)cc1 (configuration not stated)	.	.	.	?	11µM	.
Cc1ccc2c(c1)c(-c1ccccc1)c(-c1ccccc1)n2CCC#N	/	/	/	.	/	/
CNC[C@H](O)c1ccc(O)c(O)c1	.	?	?	1.4µM!	.	.
O=C(CN(Cc1ccco1)C(=O)c1cc(=O)[nH]c2ccccc12)Nc1ccccc1Br	.	.	.	.	.	.
O=C(CSc1ncnc2c1nnn2Cc1ccc(F)cc1)NC1CCCCC1	.	.	.	.	.	.
